The values below come from PubChem BioAssay (NCATS).

SMILES strings stand for the structures. Several values for one entry are separate records, joined by “and”; a condition that tells them apart may be missing. Equal values may be shown once. Results filed as inconclusive are left out. Activity calls are given as the source filed them. The call rests on the fitted dose curve; in most records, active means well fitted curve in the direction sought with a large enough effect; inconclusive means small, poorly fitted or top-dose-only effect, or another doubt; inactive means no such curve, though single readings can be large; an effect the other way counts as inactive or inconclusive.

For test [1], the system named is Zika virus NS2B-NS3 protease. Nature of the test: Primary screen GU AMC qHTS for Zika virus inhibitors (AID 1347154). Further: nearly all actives have a fitted effect of over 70% in size. Further: potency means the concentration at half of the fitted maximal effect. Put shortly: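 Unlinked Zika NS2B hydrophilic domain/NS3 protease domain noncovalent complex (25 nM final) in 10 mM Tris-HCl pH 8.0, 0.01% Tween 20, with AMC peptide substrate. Fluorescence (ex 340, em 450 nm) change over 15 min, room temperature; percent inhibition fitted to 4-parameter Hill equation.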

Test [2] has as its system Zika virus NS2B-NS3 protease (unlinked). Nature of the test: Optimization of GU AMC qHTS for Zika virus inhibitors: Unlinked NS2B-NS3 protease assay (AID 1347151). Further: series mostly up to about 52 µM; nearly all actives have a fitted effect of over 80% in size. Put shortly: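 Unlinked protease (25 nM final); buffer 10 mM Tris-HCl pH 8.0 + 0.01% Tween 20; AMC substrate; 15 min RT, dark; Δfluorescence normalized to no-inhibitor/no-enzyme controls; 4-parameter Hill fit.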

The target of test [3] is Lysine-specific demethylase 5B (Homo sapiens) (UniProt Q9UGL1). In words: Optimization screen for KDM5B Histone Demethylases FDH coupled qHTS against the LOPAC library (AID 1347166). Put shortly:
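KDM5BDeltaAP (200nM final) preincubated 10 min with compound, then 12.5uM H3K4Me3, 25uM a-ketoglutarate, ascorbate, Fe(II), NAD+ and FDH added; 50mM HEPES pH 7.5, 0.01% Tween-20. NADH fluorescence (340/450 nm) change over 30 min, room temperature.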
On the technique in general: Quantitative high-throughput screening tests each substance at several concentrations.

A further test concerns the target Furin (Homo sapiens) (UniProt P09958). Nature of the test: Furin counterscreen qHTS for Zika virus inhibitors (AID 1347149). Further: potency means the concentration at half of the fitted maximal effect; nearly all actives have a fitted effect of over 70% in size. Put shortly:
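Fluorogenic cleavage of BOC-RVRR-AMC (2 microM final, Km ~15 µM) was monitored (ex 340, em 450 nm) at 37C after 15 min RT preincubation of 5 nM furin with compounds in HEPES pH 7.0 buffer with CaCl2 and Triton X-100. Percent inhibition was fitted to a 4-parameter Hill curve.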

Test [4] has as its system Zika virus NS2B-NS3 protease (linked construct). In words: Confirmatory screen NINDS AMC qHTS for Zika virus inhibitors (AID 1347152). Further: potency means the concentration at half of the fitted maximal effect; nearly all actives have a fitted effect of over 70% in size. Put shortly:
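Enzyme (1 nM, linked construct) was preincubated with compound for 15 minutes at room temperature in 10 mM Tris-HCl pH 8.0 with 0.01% Tween 20. Bz-Nle-Lys-Arg-Arg-AMC was then added to 10 microM, and AMC fluorescence was recorded immediately and after 15 minutes.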

A short description of test [5]: Confirmatory screen NINDS Rhodamine qHTS for Zika virus inhibitors (AID 1347161). Further: nearly all actives have a fitted effect of over 60% in size. Further: potency means the concentration at half of the fitted maximal effect. Put shortly: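 Purified NS2B-NS3 protease with the NS2B hydrophilic domain joined by a flexible linker (25 nM) in 10 mM Tris-HCl pH 8.0, 0.01% Tween 20, preincubated 15 min at RT with compound; Rhodamine110 peptide substrate 1.5 µM; fluorescence change over 15 min; 4-parameter Hill fit.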

Test [6] can be described thus: Vero cells viability qHTS for Zika virus inhibitors (AID 1347167). Put shortly: (§1)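 Counter-screen for cytotoxicity of hits from NS2B-NS3 protease qHTS. Overnight-attached cells (2.5 x 10^5 cells/mL, DMEM/4% FBS) were dosed in titration, incubated 24 to 48 hours, then assayed by CellTiter Glo.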
Test [7] is described as follows: HepG2 cells viability qHTS for Zika virus inhibitors (AID 1347168). Put shortly: as §1
Test [8] can be described thus: Tertiary RLuc qRT-PCR qHTS assay for Zika virus inhibitors (AID 1347169). Further: nearly all actives have a fitted effect of over 55% in size. Further: potency means the concentration at half of the fitted maximal effect. Put shortly: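 Vero, 1,000 cells/well, o/n 37 C; cpd pinned in DMSO; ZIKV-RLuc Cambodian, MOI 1-2, 48-72 h 37 C; live-cell RLuc substrate, lum read at 1-1.5 h.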
A general note: Quantitative PCR measures a nucleic acid by following its amplification.

Test [9] concerns Zika virus NS2B-NS3 protease (unlinked complex). In words: Confirmatory screen GU AMC qHTS for Zika virus inhibitors (AID 1347153).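 Further: enzyme at 25 nM with substrate at 10 µM below its Km of 18.3 µM; potency means the concentration at half of the fitted maximal effect; nearly all actives have a fitted effect of over 70% in size.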 Put shortly:
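Compounds were preincubated 15 min at room temperature with 25 nM noncovalent NS2B-NS3 protease at pH 8.0; AMC substrate added at 10 microM and 15-min fluorescence gain (340/450 nm) converted to percent inhibition, fitted 4-parameter.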

Test [10] in a line: Confirmatory screen GU Rhodamine qHTS for Zika virus inhibitors qHTS (AID 1347157). The settings on record: purified enzyme assay, Rhodamine110 substrate fluorescence, 15 min. Put shortly: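 Unlinked NS2B/NS3, 25 nM; Rhod110 peptide, 1.5 microM; compounds, up to 114 microM. Reaction run 15 min at RT in 10 mM Tris-HCl pH 8.0, 0.01% Tween 20; kinetic fluorescence change fitted with a 4-parameter Hill model.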

Test [11] relates to Zika virus NS2B-NS3 protease (unlinked complex). In words: Primary screen GU Rhodamine qHTS for Zika virus inhibitors: Unlinked NS2B-NS3 protease assay (AID 1347159). Further: nearly all actives have a fitted effect of over 60% in size. Further: potency means the concentration at half of the fitted maximal effect. Put shortly: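 Percent inhibition derives from the 15-min fluorescence change (ex 480, em 540 nm), normalized to no-enzyme and no-inhibitor wells. Reactions contained 25 nM NS2B-NS3 complex and 1.5 microM substrate in 10 mM Tris-HCl pH 8.0.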

Test [12] deals with Zika virus NS2B-NS3 protease (linked construct). In words: Primary screen NINDS Rhodamine qHTS for Zika virus inhibitors (AID 1347160). Further: nearly all actives have a fitted effect of over 55% in size. Further: potency means the concentration at half of the fitted maximal effect. Put shortly:
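In 10 mM Tris-HCl pH 8.0 containing 0.01% Tween 20, linked NS2B-NS3 protease (25 nM final) is exposed to test compounds for 15 min. Cleavage of 1.5 microM Rhodamine110 substrate is tracked by fluorescence over 15 min.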

The subject of test [13] is Zika virus NS2B-NS3 protease (linked). Nature of the test: 384 well plate NINDS AMC confirmatory qHTS for Zika virus inhibitors (AID 1347163). Further: potency means the concentration at half of the fitted maximal effect; nearly all actives have a fitted effect of over 50% in size. The settings on record: Recombinant NS2B-NS3 protease, Ac-VKTGKR-AMC fluorescence. Put shortly:
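Linked NS2B-NS3 protease (final 5 nM, 30 nM or 60 nM) was preincubated with compounds (final up to 1 mM) for ~15 minutes. Ac-VKTGKR-AMC substrate (final 30 microM) then reacted for 25 minutes at room temperature in the dark. Fluorescence (ex 355/em 460 nm) was normalized to no-enzyme and no-inhibitor controls.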

Test [14] deals with Zika virus NS2B-NS3 protease (linked construct). Nature of the test: 384 well plate NINDS Rhodamine confirmatory qHTS for Zika virus inhibitors (AID 1347164).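 Further: fluorescence from protease cleavage of Ac-LKRR-rhodamine 110 substrate; potency means the concentration at half of the fitted maximal effect; nearly all actives have a fitted effect of over 65% in size.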 Put shortly: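 Enzyme (final 5/30/60 nM) + cpd (DMSO), ~15 min; add Ac-LKRR-Rd 10 microM final; 25 min RT, dark; FI ex 485/em 538; normalized to no-enzyme, no-inhibitor ctrls; aprotinin intraplate ctrl.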
Test [15] concerns the target N-terminal Xaa-Pro-Lys N-methyltransferase 1 (Homo sapiens) (UniProt Q9BV86). In words: qHTS Assay for Inhibitors of N-terminal methyltransferase 1 (NTMT1): LOPAC validation of the NTMT1 SAHH-coupled ThioGlo3 Assay (AID 1347143). Further: nearly all actives have a fitted effect of over 70% in size. Put shortly: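 Fluorescence read-out (excitation 340nm, emission 450nm) of SAH-derived thiol, measured via SAHH coupling and ThioGlo3, taken immediately and after a 30 min room-temperature reaction, then normalized to the background read. Enzyme: NTMT1 at 125nM; cofactor SAM 100uM in the added reagent.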

Chain of Lysine-specific demethylase 5B (Homo sapiens) (Q9UGL1 whole entry, looked up): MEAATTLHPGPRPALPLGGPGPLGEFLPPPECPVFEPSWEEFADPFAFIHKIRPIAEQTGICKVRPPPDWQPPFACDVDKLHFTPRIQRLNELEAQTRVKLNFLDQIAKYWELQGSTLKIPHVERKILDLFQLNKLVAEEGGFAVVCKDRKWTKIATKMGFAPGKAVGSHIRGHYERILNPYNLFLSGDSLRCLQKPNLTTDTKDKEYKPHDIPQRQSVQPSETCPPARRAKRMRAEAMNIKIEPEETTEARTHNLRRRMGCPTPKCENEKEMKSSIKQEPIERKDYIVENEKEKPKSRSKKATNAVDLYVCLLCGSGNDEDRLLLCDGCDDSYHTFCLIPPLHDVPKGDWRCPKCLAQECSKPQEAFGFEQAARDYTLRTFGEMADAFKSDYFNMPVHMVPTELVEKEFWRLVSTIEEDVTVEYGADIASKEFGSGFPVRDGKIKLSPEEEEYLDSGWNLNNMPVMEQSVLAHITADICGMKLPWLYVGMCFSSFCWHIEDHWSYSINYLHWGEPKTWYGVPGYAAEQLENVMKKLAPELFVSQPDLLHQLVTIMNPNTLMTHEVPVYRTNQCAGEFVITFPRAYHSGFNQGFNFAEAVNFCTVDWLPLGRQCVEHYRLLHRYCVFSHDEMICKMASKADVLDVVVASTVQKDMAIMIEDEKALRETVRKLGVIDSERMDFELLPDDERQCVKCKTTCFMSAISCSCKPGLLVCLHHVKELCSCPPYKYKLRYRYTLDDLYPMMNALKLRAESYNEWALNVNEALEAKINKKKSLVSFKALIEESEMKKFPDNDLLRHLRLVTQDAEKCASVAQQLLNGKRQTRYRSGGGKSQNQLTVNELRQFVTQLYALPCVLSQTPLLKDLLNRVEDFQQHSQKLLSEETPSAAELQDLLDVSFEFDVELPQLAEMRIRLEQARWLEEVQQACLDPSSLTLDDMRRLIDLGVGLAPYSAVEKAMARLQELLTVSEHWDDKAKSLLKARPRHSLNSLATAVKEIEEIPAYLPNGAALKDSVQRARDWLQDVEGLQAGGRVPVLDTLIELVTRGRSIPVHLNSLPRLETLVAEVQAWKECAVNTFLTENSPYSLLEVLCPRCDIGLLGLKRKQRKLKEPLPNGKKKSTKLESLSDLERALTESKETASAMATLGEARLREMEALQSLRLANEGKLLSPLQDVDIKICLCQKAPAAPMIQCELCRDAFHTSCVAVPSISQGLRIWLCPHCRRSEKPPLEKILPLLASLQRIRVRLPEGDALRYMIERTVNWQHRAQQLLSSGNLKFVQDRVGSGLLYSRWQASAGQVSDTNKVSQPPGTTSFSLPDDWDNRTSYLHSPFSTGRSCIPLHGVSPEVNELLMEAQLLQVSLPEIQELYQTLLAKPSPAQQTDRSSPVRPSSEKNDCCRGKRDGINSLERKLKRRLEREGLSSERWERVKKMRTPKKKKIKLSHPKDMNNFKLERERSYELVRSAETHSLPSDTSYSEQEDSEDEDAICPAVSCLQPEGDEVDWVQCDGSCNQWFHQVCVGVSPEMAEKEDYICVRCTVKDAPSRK
Chain of N-terminal Xaa-Pro-Lys N-methyltransferase 1 (Homo sapiens) (Q9BV86 whole entry, looked up): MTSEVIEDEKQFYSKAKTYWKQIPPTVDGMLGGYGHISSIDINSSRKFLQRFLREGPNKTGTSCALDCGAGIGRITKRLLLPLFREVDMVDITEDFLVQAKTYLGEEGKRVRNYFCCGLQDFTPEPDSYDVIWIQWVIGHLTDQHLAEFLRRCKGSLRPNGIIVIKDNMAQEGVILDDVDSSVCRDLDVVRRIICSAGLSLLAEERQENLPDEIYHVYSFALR
Chain of Furin (Homo sapiens) (P09958 whole entry, looked up): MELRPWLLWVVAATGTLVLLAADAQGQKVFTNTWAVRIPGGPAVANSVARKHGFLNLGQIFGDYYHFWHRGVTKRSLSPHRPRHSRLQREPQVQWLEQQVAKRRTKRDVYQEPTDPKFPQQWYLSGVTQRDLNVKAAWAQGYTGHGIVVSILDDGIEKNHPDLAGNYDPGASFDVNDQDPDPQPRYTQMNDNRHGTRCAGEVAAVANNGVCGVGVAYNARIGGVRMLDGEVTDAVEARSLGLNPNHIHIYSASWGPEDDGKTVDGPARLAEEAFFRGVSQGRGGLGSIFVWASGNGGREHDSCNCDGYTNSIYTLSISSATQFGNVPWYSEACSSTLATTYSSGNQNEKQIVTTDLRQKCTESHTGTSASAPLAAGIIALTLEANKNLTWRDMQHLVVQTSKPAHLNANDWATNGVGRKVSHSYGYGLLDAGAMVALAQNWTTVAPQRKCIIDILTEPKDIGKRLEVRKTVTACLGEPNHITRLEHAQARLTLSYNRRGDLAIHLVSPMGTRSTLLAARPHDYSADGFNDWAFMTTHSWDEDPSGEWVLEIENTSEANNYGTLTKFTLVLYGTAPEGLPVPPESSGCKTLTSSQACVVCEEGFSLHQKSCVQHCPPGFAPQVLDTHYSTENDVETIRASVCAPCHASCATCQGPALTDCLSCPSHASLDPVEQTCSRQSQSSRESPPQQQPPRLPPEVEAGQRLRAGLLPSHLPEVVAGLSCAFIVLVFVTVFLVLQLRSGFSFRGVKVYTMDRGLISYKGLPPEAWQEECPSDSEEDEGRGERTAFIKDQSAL

For `COc1ccc(C(=O)c2c(C)n(CCN3CCOCC3)c3ccccc23)cc1`, the Potency result in [1] was “inactive”.
As for `Fc1ccc(C(OCCN2CCN(CCCc3ccccc3)CC2)c2ccc(F)cc2)cc1`, the Potency entry in [2] and in test [1] was “inactive” throughout. The compound was called inactive in test [3].
Turning to `C=C1C[C@@H]2[C@H](CC[C@]3(C)C(=O)CC[C@@H]23)[C@@]2(C)C=CC(=O)C=C12`, the Potency entry in test [1] is “inactive”.
Regarding `CCN(C(C)=O)c1cccc(-c2ccnc3c(C#N)cnn23)c1`, the Potency with Furin (Homo sapiens) was 24.1 µM (active); in test [4], 27.1 µM (active); in test [1] it was 31.6 µM (active). Moreover, the Potency result in test [5] and in [8] was “inactive” each time. Moreover, the call in [6] and in [7] was inactive.
Regarding `C[C@@H]1[C@@H](C(=O)C[C@H]2O[C@@H]3O[C@]4(C)CC[C@@H]5[C@H](C)CC[C@@H]([C@H]2C)[C@@]35OO4)O[C@@H]2O[C@]3(C)CC[C@H]4[C@H](C)CC[C@@H]1[C@@]24OO3`, in [1], the Potency entry was “inactive”.
On the same count and under the same terms, to `COc1ccc(Cc2nccc3cc(OC)c(OC)cc23)cc1OC` belongs “inactive”.
As for `Cc1cc(SCc2sc(-c3ccc(C(F)(F)F)c(F)c3)nc2C)ccc1OCC(=O)O`, the Potency was 17.1 µM (active) and 12.4 µM (active) in test [4]; 19.2 µM (active) and 17.1 µM (active) in [9]; 7.64 µM (active) in [1]; 2.21 µM (active) in [10]; 2.82 µM (active) in [11]; 1.78 µM (active) in [12]. Further, the Potency was 1.75 µM (active) and 1.96 µM (active) and 1.97 µM (active) in test [5]; 39.8 µM (active) in test [13]; 35.5 µM (active) in [14]; 23.4 µM (active) in test [8]. The outcome in test [6] and in test [7] was inactive.
Regarding `NP(N)(=O)NC(=O)c1ccc(F)cc1`, the Potency result in [1] was “inactive”.
With `CC[N+](CC)(CC)CC`, the Potency result in test [15] and in test [1] was “inactive” throughout.
For `C#CCOC(C(=O)OCCN(C)C)(c1ccccc1)c1ccccc1`, the Potency entry in test [1] is “inactive”.
As for `CC(O)(CS(=O)(=O)c1ccc(F)cc1)C(=O)Nc1ccc(C#N)c(C(F)(F)F)c1` (stereo not given), the Potency entry in [2], in test [1], in test [11] and in test [12] was “inactive” each time. The compound was classed as inactive in test [3].
In the case of `CN1CCN(C(=O)O[C@H]2c3nccnc3C(=O)N2c2ccc(Cl)cn2)CC1`, the Potency result in [1] is “inactive”.
In the case of `Clc1ccc(CCC(Cn2ccnc2)Sc2c(Cl)cccc2Cl)cc1` (stereo not given), the Potency entry in [1] is “inactive”.
`CNC(=O)N1N=C(c2ccc(N)cc2)c2cc3c(cc2CC1C)OCO3` (stereo not given): the Potency result in [1], in test [11] and in test [12] was “inactive” throughout.
